# In the supplement of paper PMC11417369:
# ± gives the standard deviation of the averaged measurements. Over roughly 25,000 sequences, “ln(normalized median fluorescence intensity)” has its median near 7.9; the highest 2% begin near 11. This excerpt belongs to a sample that is enriched for the highest values.
# Test system: PfAP2-I AP2 domain 3 (GST-tagged)
# Assay: gcPBM binding intensity (ln(normalized median fluorescence intensity)); higher = stronger DNA binding
# Outline: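 GST-tagged P. falciparum DNA-binding domains, expressed in E. coli (about 25 μg on average), were applied for 1 h to an Agilent 4 × 180k array of primer-extended double-stranded 36-bp intergenic genomic probes plus negative controls. The binding buffer was 1× PBS with 1% milk, 0.2 mg/ml BSA, 0.5% salmon testes DNA and 0.03% Triton X-100. Bound protein was detected with Alexa488 anti-GST antibody and scanned at 488 nm. Binding intensity is the highest Masliner-normalised natural-log median intensity across replicate spots of either probe orientation.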
row,Sequence,gcPBM binding intensity (ln)
1,TTTAATTATTAAATGGTGCACTTGAAATATAAAAAT,11 ± 0.45
2,AAAAAAAAAAAAAAAAAAAGAAAAGAAAATAGGGTT [GTGCAC_negctrl_site421],8.96 ± 0.22
3,TTTATATATTTTGTCGTGCACATTTGGAAAATTACA [GTGCAC_site9776],10.8 ± 0.16
4,TATATATGTTTATGTAGTACTATATATCCCTTTCTT [XGTACX_site7049],7.61 ± 0.53
5,AAAAAATAGAATATAAAAATAAAGGAATTAAATTAA [XGTACX_negctrl_site420],7.33 ± 0.75
6,TAAAAAATTTTCGCGTGTACGCAAGAAAAAAAAAAT [XGTACX_site3058],8.04 ± 0.72
7,ATATAAAATATGAGTAGTACATATTTTCTCATCTTA [XGTACX_site8595],7.55 ± 0.38
8,ATATTGCTTATTTGATGTACGAATACACTAGTATTA [XGTACX_site4536],7.79 ± 0.64
9,AATAATGAAACAGGAAAAAAATATTGTTAAAATGTA [XGTACX_negctrl_site400],7.95 ± 0.78
10,AAAAAAAAAAGAAACACACACATATAGATTTATAAC [CACACA_site6927],7.69 ± 0.69
11,AAATGTTATAACTCTTGAAAAAACAAAATATCATCA [CACACA_negctrl_site1156],7.57 ± 0.49
12,TATAATAAATCAAATGCACACACACTAATAAAAAAA [CACACA_site7937],9.15 ± 0.11
13,AATATTATAAATGATACACACTTAAAATACACGCAC [CACACA_site7305],8.71 ± 0.22
14,AAAAATATATAACAAAGTACATATATATTTAGTAAT [XGTACX_site8791],7.43 ± 0.4
15,GTTATAATTGAACTAGTGCATAAATATATTTTAATT [GTGCAC_site9851],11.1 ± 0.45
16,AATTTAATATAATGCACACATAAAAAAAAAATCAAA [CACACA_site1],10.9 ± 0.65
17,AATCACAACGAACACACACACAAAAAAAAAAAAAAA [CACACA_site6790],7.96 ± 0.54
18,ATATAATATTAGTGCACACACAAAAATGTACTAAAC [CACACA_site632],11.3 ± 0.54
19,AGTAGGCATATTGGTTGTACAAAAAAATTATGCACC [XGTACX_site8925],11.2 ± 0.61
20,GCACAAATATATATATATATATATATATATATATAT [GTGCAC_negctrl_site661],9.07 ± 0.54
21,ATCGGTAATATTAACACACACATTTATTTATATTTA [CACACA_site6638],7.96 ± 0.58
22,TGAATAAATAAACACACACACATATATATATCTGTA [CACACA_site4184],7.59 ± 0.4
23,AAAAAAAAAGAAAAATGTACATACATAAATATATAT [XGTACX_site5664],7.77 ± 0.68

row,Sequence,gcPBM binding intensity (ln)
1,TATATATATATATATGCATGTACATATATTTGTTAT [TGCATGCA_site379],9.45 ± 0.14
2,TATGTTTGTGTATATATTTATTTTTATGTAATTATA [GTGCAC_negctrl_site219],7.75 ± 0.45
3,AACAAAATAAAAAGTAATCTTATTTATTAAAATTTT [CACACA_negctrl_site419],7.25 ± 0.43
4,ATATTTATAAATTGCACACAAATAATAACATTATAT [CACACA_site5322],8.68 ± 0.13
5,AATAAATATAAAAATGCACACACACTAATAAAAAAA [CACACA_site8201],8.67 ± 0.52
6,TATAACATTTTTTTCAAAATAGCTTTAGAAATAAAG [CACACA_negctrl_site718],7.37 ± 0.54
7,ACTAGACAAAATATAATGCACACTATTATTTTTATT [CACACA_site2726],10.9 ± 0.65
8,TATATGTGATAACACGCACACAAATGTATATAATTT [CACACA_site2593],8.1 ± 0.28
9,ACTATAAATATATAAATATATATATATATATATATA [GTGCAC_negctrl_site65],9.34 ± 0.8
10,GAAAATATTATAGCACCACACACTTATTTTATATAT [CACACA_site2265],10.5 ± 0.71
11,GATAGATAATATTTTAGTACATAAACAATTAAATAT [XGTACX_site4125],7.91 ± 0.44
12,GTTATTGAAAAAATAGTGCAATATAACAAAGTAAAA,11.4 ± 0.52
13,TCTTTCTCTCTTCAAAGTACATATAATATATACTTC [XGTACX_site7982],7.88 ± 0.52
14,TATATTATTATATATTGTACTTTTTATATTTGCATT [XGTACX_site2978],7.72 ± 0.49
15,CATATAAAAAATATGGTGCAGTTTTTTTTTTTTTTT,10.2 ± 0.23
16,TGCAAAAAATTCCACACACACACACGCATATAAATA [CACACA_site6696],7.95 ± 0.38
17,ATTATTATTATATTTTGTACATATGTAACAATATAT [XGTACX_site5780],7.83 ± 0.47
18,TACCTTTTTTGTTTTATGCACACCATATAACCAAGG [CACACA_site30],10.3 ± 0.33
19,ACATACATATGTAAATGTACAAAATATCCATAGATT [XGTACX_site2782],7.54 ± 0.77
20,TTCTTTATTTTTTCTACACACATTAGATATTCAAAG [CACACA_site7624],8.02 ± 0.53
21,AATAAATAGATAAGCACACAAGCATATAGACATATA [CACACA_site222],7.72 ± 0.49
22,TAAATTTTTTTTTTTTGTACACAAAAATATAATATT [XGTACX_site8151],7.61 ± 0.31
23,AAAAAGAATATAAGTAGTACAGTGCATATAATAATT [XGTACX_site617],10.3 ± 0.37

row,Sequence,gcPBM binding intensity (ln)
1,AAGTAATTTGTTGACACACACACACGCATACCTATA [CACACA_site7140],8.07 ± 0.65
2,TTGGGTGCATATATTTGTACACATTATTTCTATTTT [XGTACX_site3688],11.2 ± 0.85
3,GTTGTGTAATTCGTAACACACATAAAATATATATAA [CACACA_site6059],7.76 ± 0.48
4,AAAAATGGAATTATCTGTACATATATAGTTTTTAAA [XGTACX_site5580],7.44 ± 0.33
5,ATAATATTTTAATGCACACACACAAAAAAAAAAAAA [CACACA_site2891],11.2 ± 0.61
6,TGTGCACATAATTAGTGTACATTTTTTATTTAGACA [XGTACX_site317],10.3 ± 0.88
7,CTATGCATTTATAGTGCATGTAAAATATAAGATAAT [TGCATGCA_site71],9.86 ± 0.085
8,CAAATATACATATGTAGTACATGTTGTAGATAATTT [XGTACX_site2790],8.01 ± 0.5
9,GAATGTAAATATTAAAGTACACAGAATATATCTTCA [XGTACX_site8149],7.79 ± 0.16
10,TTTTTAAAATATTTAACACACAATTTTAATGCATAA [CACACA_site6036],8.8 ± 0.11
11,TATAAATATCTGAATTGTACAGGTGAAAAAAAAAAT [XGTACX_site1867],8.04 ± 0.62
12,TTTTTTTTTTTCGGGGGTACTAATATATTATTAATA [XGTACX_site7809],10.8 ± 0.47
13,TATACGTATTACAGAGTGCAATAAACAGTATATATT,10.9 ± 0.66
14,ATTTTTGTTATTACATGTACCCATAATTATTATTAA [XGTACX_site3558],8.58 ± 0.75
15,TTAGAAAAATTATATATACACACTTATATTTATATA [CACACA_site2821],7.28 ± 0.4
16,GGGAAACGATTTAATACACACACGTATTATATATAT [CACACA_site1160],8.48 ± 0.59
17,AAATTTAAAAATAAAGAACACACATATGTAAAATAT [CACACA_site9252],7.91 ± 0.76
18,ATGTCTATAATAAGAACACACATATATTTAATTTAA [CACACA_site7394],7.64 ± 0.44
19,AATATATATATATGTGCACACATATATAATATGTAT [CACACA_site716],9.2 ± 0.58
20,ATAATAATATTATTTTGTACATATGTGCTTATTTAT [XGTACX_site5540],8.375 ± 0.035
21,TTTTAGTTAATTCATGCATGTAAAGTTTTATTTATA [TGCATGCA_site252],7.72 ± 0.54
22,TGGGAAAAAATATATGCACACCCCCCAAAAAAAAAA [CACACA_site8696],11.5 ± 0.52
23,ATTATTTGATTAAAGGTGCAAGGATAATAATAAAAC,9.47 ± 0.17

row,Sequence,gcPBM binding intensity (ln)
1,TATATTAACAAAATGGTGCAATAATTTCTATATTAT [GTGCAC_site9857],11.3 ± 0.61
2,ATATTCCTACATACAACACACGACGTTCTCATAAGA [CACACA_site231],8.06 ± 0.66
3,CCACGAGAATATATAGTGCATAATAATTTTTTTTTG,11.1 ± 0.4
4,ACATATTTTTAATACACACTCAAAAAAGTACTTAAC [CACACA_site3014],8.2 ± 0.28
5,ATTTATTTATTGGCACGTACAAATTTGTGTTTTCCA [XGTACX_site6978],8.54 ± 0.53
6,CACGAACACAAACACAAACACACATCATATATATAT [CACACA_site1322],9.25 ± 0.16
7,AATATAACTTTTTGCACACTTAATTTTTTTTTTTAA [CACACA_site3365],9.79 ± 0.11
8,TTATTTTTTTTTAGAGCACACATTTTTAATAAGGTA [CACACA_site2133],9.54 ± 0.2
9,AAGAAAATATAACAAAGTAAAAACATATTATATATA [TGCATGCA_negctrl_site248],7.34 ± 0.34
10,ATATATATATATGTTTATTTATTTGAACGATTGTGG [CACACA_negctrl_site828],9.4 ± 0.56
11,ACATTAAAAAATTGTTTGCACTATATAAAATATTAA [GTGCAC_site9728],9.86 ± 0.28
12,GTTAGGATAGATTAGACATGCACATAAATGCACTTC [TGCATGCA_site561],11.1 ± 0.34
13,TTATATAAAGAATGTACACACAGAAATGCACCCACA [CACACA_site2282],11 ± 0.57
14,CCTACAATTCGTAATACACACACATATATATATATA [CACACA_site9251],9.29 ± 0.25
15,TGAATATTTCTATATACACACATATAAATATAAATA [CACACA_site7593],7.55 ± 0.31
16,ACATACTCAAATAGCACACACATAAATAAAAATGTA [CACACA_site3864],8.42 ± 0.099
17,TATTTATATGTATATACATGCACATATATATGAAAC [TGCATGCA_site1005],8.35 ± 0.57
18,GAAATAAAAAGAAATGCATGTAATTTTTTTTTTTTT [TGCATGCA_site928],7.61 ± 0.83
19,TATATATATATAATTGTGCACATAATTTTAAACCAA,11.1 ± 0.13
20,TATTATGACTTAAGTTGTACTGTTGAAAGAAGAAAA [XGTACX_site2985],7.88 ± 0.53
21,CTTAAACTTTTAAATACACACATACAGACATACACA [CACACA_site6401],8.055 ± 0.021
